# Sampled rows, rich in hits. Any-hit rate of the full collection: about 0.51%.
# AddAB inh – growth inhibition of E. coli expressing H. pylori AddAB, primary screen, AddAB inhibitor project, absorbance; 0.29% of 330,000 active; inhibition, % at 11.9 µM; in the data active = inhibition above about 12%;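 also: 0% = vehicle wells of infected cells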
# phage Ecoli inh – growth loss of phage-infected E. coli, primary screen, RecBCD inhibitor project, absorbance, with phage, HTS. inhibition, % at 11.9 µM. 0.26% of 360,000 active; in the data active = inhibition above about 11%
# Tat export inh – E. coli Tat export inhibitors, primary screen, MC4100, TorA-mCherry reporter, fluorescence, single point; inhibition, % at 10 µM; 0.036% of 340,000 active;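 active = mean replicate inhibition at least 50% and at least half of replicates individually reaching 50%; inconclusive = only one of the two criteria met; inactive = neither criterion met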;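 also: exported cargo escapes ClpAP degradation while cytoplasmic cargo is degraded and loses fluorescence; 0% = median of neutral control wells and 100% = median of NaSCN control wells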
# E coli growth-1 – E. coli V3065 growth inhibition, primary screen, counter-screen for AddAB inhibitor project, absorbance, OD600; 18 h; 0.27% of 330,000 active; AID 449728, 2010; inhibition, % at 11.9 µM;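 active = inhibition above the campaign's mean inhibition across all tested compounds plus 3 SD, cut at about 9.9% in these data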;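 also: uninfected addAB+ strain grown without phage in ampicillin broth; 0% = DMSO wells and 100% = ciprofloxacin 0.95 µg/ml wells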
# E coli growth-2 – E. coli growth inhibition, primary screen, OD600. AID 1053175, 2014. 0.21% of 330,000 active. OD600 absorbance (concentration not given with the values). Escherichia coli growth, 23 h; stronger effect = lower value;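 active = OD600 absorbance below the run mean of sample wells minus 3.6 SD, in any replicate, cut at about 0.56 in these data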
# AddAB conf – growth loss of phage-infected E. coli expressing H. pylori AddAB, confirmation, AddAB inhibitor project, absorbance, E. coli V3065, T4 phage, triplicate; inhibition, % at 11.9 µM; 64% of 880 active; AID 488942, 2010; shares compounds with AddAB inh; OD; T4 phage with gene 2 nonsense mutations;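 active = mean inhibition above a set limit taken from the earlier primary screen, cut at about 13% in these data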;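 also: higher means less bacterial growth since AddAB block lets phage replicate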
# RecBCD counter – growth loss of RecBCD+ E. coli with mutant T4 phage, counter-screen for AddAB inhibitor project, absorbance, V66 E. coli; shares compounds with AddAB inh; OD growth; inhibition, % at 11.9 µM; 73% of 880 active;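 active = mean inhibition above the mean of solvent-only control wells plus 3 SD, cut at about 4% in these data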;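 also: optical density read after an 18 h incubation at 37 °C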
# bact viab count – bacterial viability inhibition counter-screen, confirmation, counter-screen for AddAB inhibitor project, absorbance; shares compounds with AddAB inh; absorbance (AddAB counterscreen); inhibition, % at 11.9 µM; 35% of 880 active; AID 488956, 2010; in the data active = inhibition above about 25%
# RecBCD conf – growth loss of phage-infected RecBCD+ E. coli, confirmation, RecBCD inhibitor project, absorbance, E. coli V66, T4 gene 2 phage; 45% of 890 active; E. coli V66 + T4 2- phage, growth OD; inhibition, % at 11.9 µM; shares compounds with phage Ecoli inh;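 active = mean inhibition over triplicates exceeding the hit threshold derived in the original primary screen, cut at about 11% in these data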
# Ecoli viability – E. coli viability inhibition, counter-screen for RecBCD inhibitor project, absorbance, high throughput; shares compounds with phage Ecoli inh; absorbance (OD) growth; inhibition, % at 11.9 µM; 29% of 890 active; in the data active = inhibition above about 20%;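 also: E. coli strain V66 grown with compound alone and no phage infection; 0% = bacteria with DMSO vehicle only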
# AddAB phage OD – growth loss of phage-infected AddAB-carrying E. coli, confirmation, counter-screen for RecBCD inhibitor project, absorbance, E. coli V3065, T4 phage; inhibition, % at 11.9 µM; E. coli expressing H. pylori AddAB + T4 phage, OD growth; gene 2 mutant T4, recBCD-deleted host; AID 651984, 2013; 45% of 890 active; shares compounds with phage Ecoli inh;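 active = mean inhibition above the solvent-only control wells' mean plus 3 SD, cut at about 22% in these data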;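 also: higher means less bacterial growth from phage killing when AddAB is blocked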
# Active calls of the source: *; ? = inconclusive; . = no result given.
SMILES,AddAB inh,phage Ecoli inh,Tat export inh,E coli growth-1,E coli growth-2,AddAB conf,RecBCD counter,bact viab count,RecBCD conf,Ecoli viability,AddAB phage OD
CN(C)c1ccc(C=NNC(=O)c2ccc(Cn3cc(Br)cn3)o2)cc1,.,.,.,.,0.7,.,.,.,.,.,.
Cc1nc(NN=Cc2ccccn2)sc1C,.,.,.,.,0.65,.,.,.,.,.,.
Cc1ccc(OCc2cc(C(=O)NCc3cn4ccccc4n3)no2)cc1C,4,4,2,2,0.64,.,.,.,.,.,.
Cc1nc(SCC(=O)Nc2ccc(N3CCOCC3)cc2)nc(C)c1C,14*,13*,-10,13*,0.67,9,9.1*,5,6,10,0
CN1CC2C(c3ccccc3)C3(c4cccnc4)CC2(C3)C1c1ccccc1 (stereo not given),.,.,.,.,0.71,.,.,.,.,.,.
Cc1ccc(S(=O)(=O)NCc2ccc3[nH]c(C)cc3c2)cc1,1,2,2,3,0.66,.,.,.,.,.,.
O=C(N/N=C/c1ccc(O)cc1O)c1ccc(CN2C(=O)c3cccc4cccc2c34)cc1,14*,22*,3,25*,.,16*,20*,10,9,11,16
O=c1[nH]cc(F)c(=O)[nH]1,48*,53*,11,44*,.,45*,38*,41*,63*,53*,70*
CCOc1cccc(/C=N/NC(=O)c2cc(-c3cccn3C)n[nH]2)c1O,17*,18*,-11,12*,.,19*,21*,20,9,10,15
O=C(CNc1ccccc1)N/N=C/c1ccc([N+](=O)[O-])o1,17*,12*,3,16*,.,84*,12*,28*,10,9,59*
COC(=O)c1ccc(CSc2nnnn2C)o1,2,1,0,-3,0.73,.,.,.,.,.,.
Cc1cc(=O)[nH]c(NN=Cc2c[nH]c3ccccc23)n1,.,.,.,.,0.67,.,.,.,.,.,.
Cc1nn(C)c(C)c1C=NNC(=O)CCn1nc(C)c([N+](=O)[O-])c1C,.,.,.,.,0.68,.,.,.,.,.,.
O=[N+]([O-])c1cc(Cl)c2cccnc2c1O,68*,52*,-9,62*,0.067*,63*,70*,63*,78*,79*,63*
Cc1ccsc1C=Nn1c(-c2ccncc2)n[nH]c1=S,.,.,.,.,0.72,.,.,.,.,.,.
Cc1cc(NN=Cc2ccc(Cl)cc2Cl)nc(NCc2ccccc2)n1,.,.,.,.,0.69,.,.,.,.,.,.
O=C(CCC1CCCC1)NNC(=O)c1cc2ccccc2cc1O,18*,16*,-11,9,0.67,14*,14*,13,8,9,14
Fc1ccc(Nc2nnc(C(F)(F)F)s2)cc1Cl,14*,14*,-17,16*,0.44*,17*,19*,13,7,9,20
COc1cc(Cc2cc(N)nc(N)n2)cc(OC)c1OC,101*,95*,-7,101*,0.051*,99*,99*,99*,103*,105*,103*
CCCC(=O)NC(c1ccc(OC)cc1)c1ccc2cccnc2c1O (stereo not given),28*,31*,-1,30*,0.64,25*,25*,18,16*,23*,23*
O=C1c2ccccc2C(=O)c2[nH]c(=O)[nH]c21,15*,16*,-22,10*,0.41*,17*,17*,-7,15*,14,29*
O=C(CSC1=NNC(c2ccccn2)S1)Nc1ccccc1 (stereo not given),13*,11*,-15,9,0.66,35*,14*,21,10,13,38*
Nc1nc(=S)c2ncn(C3OC(CO)C(O)C3O)c2[nH]1 (stereo not given),25*,17*,-12,30*,0.52,74*,27*,54*,32*,38*,55*
c1ccc(N2CCN(c3nc(NCc4ccco4)c4ccccc4n3)CC2)cc1,7,2,0,0,0.7,.,.,.,.,.,.
Cc1scc(C(=O)NN=Cc2ccsc2)c1C,.,.,.,.,0.62,.,.,.,.,.,.
SMILES,AddAB inh,phage Ecoli inh,Tat export inh,E coli growth-1,E coli growth-2,AddAB conf,RecBCD counter,bact viab count,RecBCD conf,Ecoli viability,AddAB phage OD
Cc1c(-n2cc(C(=O)O)c(=O)c3cc(F)c(N4CCCC4)c(F)c32)c(=O)n(-c2ccccc2)n1C,1,3,-15,2,0.69,.,.,.,.,.,.
Cc1ccc(C=NN2CCN(c3ccncc3S(=O)(=O)N3CCCCC3)CC2)cc1,.,.,.,.,0.79,.,.,.,.,.,.
CCCC(=NNC(=O)c1cccc(C)c1)c1ccccc1,.,.,.,.,0.67,.,.,.,.,.,.
C/C(C=Nn1c(-c2ccc(C)cc2)n[nH]c1=S)=C\c1ccco1,.,.,.,.,0.67,.,.,.,.,.,.
Cc1occc1C(=O)NN=Cc1ccccn1,.,.,.,.,0.64,.,.,.,.,.,.
C#CCOCCOCCOCCNc1nc(N2CCN(C(=O)C(CC(N)=O)n3cc(C(N)C(C)C)nn3)CC2)nc(N2CCN(C(=O)C(CC(N)=O)n3cc(C(N)C(C)C)nn3)CC2)n1 (stereo not given),.,.,.,.,0.69,.,.,.,.,.,.
CC(=O)Nc1ccc(C(=O)OCC(=O)c2ccc(F)cc2)cc1,2,5,0,1,0.65,.,.,.,.,.,.
COc1ccc(/C=N\NC(=O)c2cc(O)c(O)c(O)c2)cc1COc1ccc(C(=O)OCC(C)C)cc1,15*,12*,2,10*,.,12,8.8*,8,5,9,10
CC(=NNc1ncc(C(F)(F)F)cc1Cl)c1ccncc1,.,.,.,.,0.65,.,.,.,.,.,.
O=[N+]([O-])c1ccc(/C=[N+](\[O-])CCO)o1,99*,97*,14,99*,.,98*,99*,99*,105*,107*,105*
